Read-out in test [1]: Thrombomodulin, THBD (gene 7056)
Description: BSK_3C_Thrombomodulin: BioMAP Diversity Plus: 3C Assay for Thrombomodulin Biomarker Activity (AID 2283029). Conditions: primary human endothelial cells (HUVEC); actives raise or lower the signal. The procedure, abridged: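 HUVEC, 3C conditions; compound 24 h; thrombomodulin by ELISA; bidirectional curve fit vs DMSO baseline; parallel SRB total-protein staining for cytotoxicity.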

Read-out in test [2]: Urokinase-type plasminogen activator receptor (uPAR), PLAUR (gene 5329)
Description: BSK_4H_uPAR: BioMAP Diversity Plus: 4H Assay for Urokinase-type plasminogen activator receptor (uPAR) Biomarker Activity (AID 2283030). To be noted: primary human endothelial cells (HUVEC); actives raise or lower the signal. The procedure, abridged:
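uPAR level read by ELISA on HUVEC cultures (BioMAP 4H) 24 h post-dosing, analyzed for gain or loss relative to DMSO. Parallel SRB staining assessed overt cytotoxicity.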

Read-out in test [3]: Vascular endothelial growth factor receptor 2 (Homo sapiens) (UniProt P35968)
In words: BSK_4H_VEGFRII: BioMAP Diversity Plus: 4H Assay for Vascular endothelial growth factor receptor 2 (VEGFR2) Biomarker Activity (AID 2283031). Conditions: primary human endothelial cells (HUVEC); actives raise or lower the signal. The procedure, abridged: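 Measured by ELISA after 24 h of compound treatment: VEGFR2 on primary human umbilical vein endothelial cells, fitted in both directions relative to DMSO. Parallel cultures received SRB staining (560 nm) for overt cytotoxicity.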

Read-out in test [4]: Human Leukocyte Antigen - DR isotype (HLADR), HLA-DRA (gene 3122)
Description: BSK_BE3C_HLADR: BioMAP Diversity Plus: BE3C Assay for Human Leukocyte Antigen - DR isotype (HLADR) Biomarker Activity (AID 2283032). Conditions: primary human bronchial epithelial cells; actives raise or lower the signal. The procedure, abridged:
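Primary human bronchial epithelial cells (BE3C); 24 h chemical exposure; HLA-DR by ELISA; bidirectional curve fit vs DMSO baseline.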

Read-out in test [5]: Vascular cell adhesion molecule 1 (VCAM1), VCAM1 (gene 7412)
Description: BSK_4H_VCAM1: BioMAP Diversity Plus: 4H Assay for Vascular cell adhesion molecule 1 (VCAM1) Biomarker Activity (AID 2283033).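 On outcome: cell-surface VCAM-1 protein measured by ELISA.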 Conditions: primary human endothelial cells (HUVEC); actives raise or lower the signal. A digest of the protocol:
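HUVEC, 24 h post-dose; VCAM-1 by ELISA. Bidirectional curve fit vs DMSO baseline. Parallel SRB total-protein stain (0.1% SRB after 10% TCA fixation, 560 nm) for cytotoxicity.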

Read-out in test [6]: Monokine induced gamma interferon (MIG), CXCL9 (gene 4283)
Description: BSK_BE3C_MIG: BioMAP Diversity Plus: BE3C Assay for Monokine induced gamma interferon (MIG) Biomarker Activity (AID 2283035).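 On outcome: MIG protein measured by ELISA in BE3C cultures after 24 h of dosing.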 To be noted: primary human bronchial epithelial cells; actives raise or lower the signal. The procedure, abridged: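 hu bronchial epithelial 1° cells, 24 h cpd; MIG by ELISA; bidirectional fit, DMSO = baseline.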

Read-out in test [7]: Transforming growth factor beta 1 (TGFb1), TGFB1 (gene 7040)
In words: BSK_BE3C_TGFb1: BioMAP Diversity Plus: BE3C Assay for Transforming growth factor beta 1 (TGFb1) Biomarker Activity (AID 2283036;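 on outcome: TGF-b1 protein level measured by ELISA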). Conditions: primary human bronchial epithelial cells; actives raise or lower the signal. A digest of the protocol: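 Read-out: ELISA for TGF-b1 in primary human bronchial epithelial cultures, 24 h post-dose. Bidirectional curve fitting vs DMSO control; gain or loss of signal both scored.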

Read-out in test [8]: Plasminogen activator inhibitor-1 (PAI1), SERPINE1 (gene 5054)
In words: BSK_BE3C_PAI1: BioMAP Diversity Plus: BE3C Assay for Plasminogen activator inhibitor-1 (PAI1) Biomarker Activity (AID 2283037). To be noted: primary human bronchial epithelial cells; actives raise or lower the signal. A digest of the protocol:
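ELISA read-out of PAI-1 from human bronchial epithelial primary cells, 24 h post-dosing; bidirectional curve fit vs DMSO baseline, gain or loss of signal scored.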

Read-out in test [9]: urokinase plasminogen activator (uPA), PLAU (gene 5328)
In words: BSK_BE3C_uPA: BioMAP Diversity Plus: BE3C Assay for urokinase plasminogen activator (uPA) Biomarker Activity (AID 2283038).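 On outcome: uPA protein level quantified by ELISA in cell cultures; uPA read one day after compound addition.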 Conditions: primary human bronchial epithelial cells; actives raise or lower the signal. The procedure, abridged: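 ELISA for uPA on human primary bronchial epithelial cultures 24 h post-treatment, gain or loss against DMSO. Parallel SRB staining (0.1% after 10% TCA fixation, 560 nm) assessed overt cytotoxicity.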

Read-out in test [10]: Urokinase-type plasminogen activator receptor (uPAR), PLAUR (gene 5329)
In words: BSK_BE3C_uPAR: BioMAP Diversity Plus: BE3C Assay for Urokinase-type plasminogen activator receptor (uPAR) Biomarker Activity (AID 2283039).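 On outcome: uPAR protein level measured by ELISA on the cells; cells exposed to compound for one day before measurement.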 To be noted: primary human bronchial epithelial cells; actives raise or lower the signal. The procedure, abridged: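 ELISA readout of uPAR on human lung primary bronchial epithelial cells, 24 h post-dosing. Bidirectional curve fit relative to DMSO vehicle baseline; gain or loss of signal both scored.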

Read-out in test [11]: Interleukin-6 (IL6), IL6 (gene 3569)
Description: BSK_CASM3C_IL6: BioMAP Diversity Plus: CASM3C Assay for Interleukin-6 (IL6) Biomarker Activity for (AID 2283040). To be noted: primary human coronary artery smooth muscle cells; actives raise or lower the signal.

Read-out in test [12]: Tissue plasminogen activator (tPA), PLAT (gene 5327)
Description: BSK_BE3C_tPA: BioMAP Diversity Plus: BE3C Assay for Tissue plasminogen activator (tPA) Biomarker Activity (AID 2283041).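 On outcome: tPA level quantified by ELISA one day after compound addition.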 To be noted: primary human bronchial epithelial cells; actives raise or lower the signal. The procedure, abridged:
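ELISA read-out of tPA on human primary bronchial epithelial cells, 24 h post-dosing; bidirectional fit vs DMSO negative control/baseline.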

Read-out in test [13]: Interleukin-8 (IL8), CXCL8 (gene 3576)
In words: BSK_CASM3C_IL8: BioMAP Diversity Plus: CASM3C Assay for Interleukin-8 (IL8) Biomarker Activity (AID 2283042).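 Further: IL-8 protein level quantified by ELISA.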 To be noted: primary human coronary artery smooth muscle cells; actives raise or lower the signal.

Read-out in test [14]: Human Leukocyte Antigen - DR isotype (HLADR), HLA-DRA (gene 3122)
In words: BSK_CASM3C_HLADR: BioMAP Diversity Plus: CASM3C Assay for Human Leukocyte Antigen - DR isotype (HLADR) Biomarker Activity (AID 2283043).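 Further: cell-surface HLA-DR protein level quantified by ELISA.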 Conditions: primary human coronary artery smooth muscle cells; actives raise or lower the signal.

Read-out in test [15]: Macrophage colony-stimulating factor (MCSF), CSF1 (gene 1435)
Description: BSK_CASM3C_MCSF: BioMAP Diversity Plus: CASM3C Assay for Macrophage colony-stimulating factor (MCSF) Biomarker Activity (AID 2283044).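 Further: M-CSF protein amount quantified by ELISA after 24 h exposure.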 Conditions: primary human coronary artery smooth muscle cells; actives raise or lower the signal.

Read-out in test [16]: Low-density lipoprotein receptor (LDLR), LDLR (gene 3949)
In words: BSK_CASM3C_LDLR: BioMAP Diversity Plus: CASM3C Assay for Low-density lipoprotein receptor (LDLR) Biomarker Activity (AID 2283045).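 Further: LDLR protein level on the cell surface quantified by ELISA.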 Conditions: primary human coronary artery smooth muscle cells; actives raise or lower the signal.

Read-out in test [17]: Monocyte Chemoattractant Protein-1 (MCP1), CCL2 (gene 6347)
In words: BSK_CASM3C_MCP1: BioMAP Diversity Plus: CASM3C Assay for Monocyte Chemoattractant Protein-1 (MCP1) Biomarker Activity (AID 2283046).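 Further: MCP-1 level quantified by ELISA 24 h after dosing.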 Conditions: primary human coronary artery smooth muscle cells; actives raise or lower the signal.

Test [18] in a line: BSK_CASM3C_Proliferation: Cell Proliferation Assessment in the BioMAP Diversity Plus: CASM3C Assay (AID 2283047).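 Further: sulforhodamine B total protein stain as relative cell number at 560 nm; sub-confluent cells exposed 48 h before staining; fitted both ways against DMSO so gain or loss of cell number.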 To be noted: primary human coronary artery smooth muscle cells.
Read-out in test [19]: Monokine induced gamma interferon (MIG), CXCL9 (gene 4283)
Description: BSK_CASM3C_MIG: BioMAP Diversity Plus: CASM3C Assay for Monokine induced gamma interferon (MIG) Biomarker Activity (AID 2283048).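 Further: MIG protein level measured by ELISA.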 Conditions: primary human coronary artery smooth muscle cells; actives raise or lower the signal.

The source made the active and inactive calls. How the source made its calls: active means hit-call score of the fitted dose curve at least 0.9, where 1 is the maximum; inactive means score below 0.9.

As usually defined, the AC50 is the midpoint of the concentration-response curve, whichever way the signal moves. Consider `CCC(C)(C)c1ccc(O)c(C(C)(C)CC)c1`, for which the AC50 is 34.5 µM (active) in [1]; 11.4 µM (active) in test [2]; 25.2 µM (active) in test [4]; 10.4 µM (active) in test [5]; 36 µM (active) in test [6]; 20 µM (active) in test [7]. The AC50 is 31.4 µM (active) in [8]; 32.4 µM (active) in test [9]; 36.6 µM (active) in test [10]; 29.4 µM (active) in test [11]; 26.6 µM (active) in test [12]; 38.7 µM (active) in test [13]. The concentration at half-maximal activity (AC50) in [14] was 16.4 µM (active); in test [15], 28.9 µM (active); in [16], 33.8 µM (active); in [17], 34.6 µM (active); in test [18], 14.3 µM (active); in test [19] it was 35.8 µM (active). The result in test [3] was inactive.
For `ClC1(Cl)C2(Cl)C3(Cl)C4(Cl)C(Cl)(Cl)C5(Cl)C3(Cl)C1(Cl)C5(Cl)C24Cl` (centres undefined), the outcome in [1], in test [2], in test [3], in test [4], in test [5] and in [6] was inactive. Also, the outcome in test [7], in test [8], in test [9], in test [10], in test [11] and in test [12] was inactive. Also, the outcome in test [13], in [14], in test [15], in [17], in test [18] and in test [19] was inactive. The AC50 in test [16] is 1.14 µM (active).
On to `CC(C)c1ccc(CO)cc1`, for which the outcome in test [1], in [2], in [3], in [4], in test [5] and in [6] was inactive. In addition, the result in test [7], in test [8], in [9], in test [10], in test [11] and in test [12] was inactive. The result in test [13], in [14], in test [15], in [16], in test [17] and in [18] was inactive. The outcome in test [19] was inactive.
For the molecule `C=CC(=O)OCCCCCC(C)C`, the outcome in [1], in test [2], in test [3], in [4], in test [5] and in test [6] was inactive. For the same molecule, the outcome in test [7], in [8], in test [9], in [10], in test [11] and in test [12] was inactive. Besides, the result in test [13], in [14], in [15], in [16], in test [17] and in [18] was inactive. Moreover, the outcome in test [19] was inactive.
With `NC(=O)O`, the result in [1], in test [2], in test [3], in test [4], in [5] and in test [6] was inactive. For the same molecule, the outcome in test [7], in test [8], in test [9], in test [10], in test [11] and in test [12] was inactive. Besides, the result in [13], in [14], in test [15], in test [16], in test [17] and in test [18] was inactive. For the same molecule, in test [19], the outcome was inactive.
Take `O=Cc1cccc(Oc2ccccc2)c1`: the result in test [1], in test [2], in test [3], in test [4], in [5] and in test [6] was inactive. Moreover, the result in test [7], in test [8], in test [9], in test [10], in test [11] and in test [12] was inactive. The outcome in [13], in test [14], in [15], in [16], in test [17] and in [18] was inactive. Also, in test [19], the result was inactive.

(Values after PubChem BioAssay (EPA / NIEHS).)
